Screening results deposited in PubChem BioAssay by several laboratories.
PrP UTR inh = inhibition of PrP 5' UTR reporter expression; cell-based PrP 5' UTR mRNA reporter, plate reader; inhibition, % (no concentration beside the values); 340,000 tested, 0.35% active; AID 488862, 2010; in the data active = inhibition above about 52%; also: 0 = median of the neutral control wells
RecA splice inh = Mtb RecA intein splicing inhibitors, primary screen, biochemical, fluorescence, HTS | inhibition, % (concentration not given with the values) | 290,000 tested, 0.75% active | Protein RecA (Mycobacterium tuberculosis (strain ATCC 25618 / H37Rv)), P9WHJ3 | cell-free RecA intein splicing; in the data active = inhibition above about 30%;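 also: 0% = vehicle wells and 100% = reference inhibitor control wells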
SARS 3CLpro inh = SARS-CoV 3CLpro protease inhibitors, primary screen, biochemical, quenched FRET; Replicase polyprotein 1ab (Severe acute respiratory syndrome coronavirus), P0C6X7; recombinant SARS-CoV 3CLpro, quenched FRET peptide cleavage; inhibition, % at 6 µM; 290,000 tested, 0.14% active; in the data active = inhibition above about 12%
Mtb hypoxia inh = PubChem AID 1159583; M. tuberculosis hypoxia-regulated fluorescent reporter, fluorescence; fluorescence inhibition, % (test concentration not listed); 300,000 tested, 0.1% active; in the data active = fluorescence inhibition mostly above about 23%, no sharp cut-off; inactive = mostly below about 17%
PrPC surface inh = inhibitors of human cell surface prion protein PrPC, primary screen, cell-based, TR-FRET. Major prion protein (Homo sapiens), P04156. TR-FRET read-out. inhibition, % at 13.8 µM. 370,000 tested, 0.43% active. AID 720596, 2013; in the data active = inhibition above about 24%; also: 0% = median of the test wells and 100% = reference compound wells
BJeLR viability = MLPCN primary cell-based screen for lethality selective to Ras in HRASV12 cells; inhibition, % (test concentration not listed); BJeLR (HRASV12) viability, CellTiter-Glo ATP luminescence, 48 h; 300,000 tested, 0.17% active; in the data active = inhibition above about 50%
* marks the source's active call; other numbers are inactive results. An excerpt weighted towards active compounds, which were near 1.4% of everything screened.

What do the screens show for `Cc1ccccc1CS(=O)(=O)c1nnc([C@H](CC(C)C)NC(=O)OC(C)(C)C)o1`?
PrP UTR inh: -14; RecA splice inh: 52*; SARS 3CLpro inh: -3; Mtb hypoxia inh: -2; PrPC surface inh: 11; BJeLR viability: -2

What do the screens show for `Cn1nnnc1N=N/C(=N/Nc1ccccc1)c1ccccc1`?
PrP UTR inh: 13; RecA splice inh: 2; SARS 3CLpro inh: 2; PrPC surface inh: 15; BJeLR viability: 66*

How did CCN1C(=O)C2C(c3ccc(C)cc3)N3C(=O)N(c4ccc(C)cc4)C(=O)[C@@]3(C)C2C1=O (stereo not given in full) do in these assays?
Mtb hypoxia inh: 5

What do the screens show for `N#CC(C(=O)Oc1ccccc1)=C1C=CC=CN1`?
Mtb hypoxia inh: 5

Results for COc1cc(/C=C/c2ccc3cccc(O)c3n2)cc(OC)c1OC ?
PrP UTR inh: -20; RecA splice inh: 3; SARS 3CLpro inh: -2; Mtb hypoxia inh: -4; PrPC surface inh: -23; BJeLR viability: 56*

What do the screens show for `O=C1N=NC2=C1c1c3ccccc3c(O)n1CC2`?
PrP UTR inh: 2; RecA splice inh: 56*; SARS 3CLpro inh: 0; Mtb hypoxia inh: 15; PrPC surface inh: 2; BJeLR viability: -18

Results for COc1cc(C(=O)N/N=C(\c2ccccc2)c2ccccn2)cc(OC)c1OC ?
PrP UTR inh: 38; RecA splice inh: 3; SARS 3CLpro inh: 4; PrPC surface inh: 24; BJeLR viability: 4

Results for COC(=O)c1sc(-c2cccs2)cc1NC(=O)/C=C/C(=O)O ?
PrP UTR inh: -16; RecA splice inh: 42*; SARS 3CLpro inh: 4; PrPC surface inh: -41; BJeLR viability: 3

Results for Cn1c2ccccc2c(=O)n2c(=O)c3ccccc3cc12 ?
RecA splice inh: 93*; SARS 3CLpro inh: 6; BJeLR viability: -1

Results for Cc1nnsc1C(=O)NN=Cc1ccc(OC(F)(F)F)cc1 ?
Mtb hypoxia inh: 11

What do the screens show for `O=C(NN=Cc1ccc2c(c1)OCO2)C(=O)Nc1ccccc1`?
Mtb hypoxia inh: -3

What do the screens show for `COc1cc(C2c3cc4c(cc3C(O)C3COC(=O)C23)OCO4)cc(OC)c1O[Si](C)(C)C(C)(C)C` (stereo not given)?
Mtb hypoxia inh: 9

Results for CCOc1ccccc1Nc1nnc(Cc2ccccc2Cl)c(=O)[nH]1 ?
PrP UTR inh: -5; RecA splice inh: 31*; SARS 3CLpro inh: 0; Mtb hypoxia inh: 0; PrPC surface inh: 1; BJeLR viability: 10

How did O=C(O)C(c1ccccc1)N1C(=O)c2ccccc2C1=O (stereo not given) do in these assays?
PrP UTR inh: 6; RecA splice inh: 4; SARS 3CLpro inh: -6; Mtb hypoxia inh: 0; PrPC surface inh: -3; BJeLR viability: 1

How did CCc1ccc(CCC(=O)Nc2ncc(Cc3ccccc3Cl)s2)o1 do in these assays?
PrP UTR inh: -16; RecA splice inh: 11; SARS 3CLpro inh: 0; Mtb hypoxia inh: 0; PrPC surface inh: 17; BJeLR viability: 57*

What do the screens show for `O=C(C(Cc1ccccc1)NS(=O)(=O)c1ccc(Cl)cc1)N1CC[C@@]2(O)CCCCC2C1` (stereo not given in full)?
Mtb hypoxia inh: 11

How did COc1ccc(C=NNC(=O)c2cc(-c3cccnc3)nc3ccccc23)c(OC)c1 do in these assays?
Mtb hypoxia inh: -3

What do the screens show for `COC(=O)C1=C(c2cc3ccccc3o2)CC2CCC1N2C(=O)NC1CCCCC1` (stereo not given)?
Mtb hypoxia inh: 1

How did COc1cccc(C(=O)N/N=C(/c2ccccc2)c2ccccn2)c1 do in these assays?
PrP UTR inh: 13; RecA splice inh: 1; SARS 3CLpro inh: -5; PrPC surface inh: 4; BJeLR viability: 88*
